Consider 13 compounds from PubChem BioAssay (NCATS).

The target in assay [1] is Cytochrome P450 1A2 (Homo sapiens) (UniProt P05177). Briefly: p450-cyp1a2 (AID 410; calls by dose curve; note: potency is the fitted concentration of half-maximal effect). In a few lines: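 Luminescent readout of luciferin formed from Luciferin-ME by human CYP1A2; data normalized against complete inhibition by 57 uM furafylline. Enzyme 20nM, substrate 100uM at Km, 100mM KPO4 buffer, 60 min reaction at room temperature.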
Chain of Cytochrome P450 1A2 (Homo sapiens) (P05177 whole entry, looked up, the tested form may be a part): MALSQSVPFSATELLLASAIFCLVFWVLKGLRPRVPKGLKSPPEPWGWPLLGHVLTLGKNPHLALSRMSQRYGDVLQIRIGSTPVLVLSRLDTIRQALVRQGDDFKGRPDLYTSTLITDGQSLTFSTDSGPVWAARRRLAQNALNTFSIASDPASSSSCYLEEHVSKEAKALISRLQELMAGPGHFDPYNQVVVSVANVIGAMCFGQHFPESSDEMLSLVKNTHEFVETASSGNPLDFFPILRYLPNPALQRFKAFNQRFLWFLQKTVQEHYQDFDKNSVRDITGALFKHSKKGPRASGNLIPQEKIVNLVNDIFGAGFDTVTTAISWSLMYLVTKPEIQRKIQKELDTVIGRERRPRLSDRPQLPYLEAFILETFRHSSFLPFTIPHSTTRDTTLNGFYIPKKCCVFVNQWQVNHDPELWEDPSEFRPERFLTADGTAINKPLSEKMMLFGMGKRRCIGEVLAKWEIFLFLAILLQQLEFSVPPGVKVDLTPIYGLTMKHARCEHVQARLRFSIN
Assay [2] addresses Glucocorticoid receptor (Homo sapiens) (UniProt P04150). Briefly: GR-EFC Redistribution (AID 451; calls by dose curve; note: potency is the fitted concentration of half-maximal effect). As to conditions: CHO-K1 GR-EFC translocation, beta-gal luminescence, 2 h. The essentials: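 CHO-K1 cells stably expressing nuclear-localized β-gal enzyme acceptor and GR fused C-terminally to the enzyme donor fragment; ligand-driven nuclear translocation restores β-gal by complementation. Compounds titrated up to 46 uM final, 2 h at 37 °C; luminescence read.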

The target of assay [3] is Mitogen-activated protein kinase 10 (Mus musculus) (UniProt Q61831). The assay is described as follows: JNK3 AlphaScreen Assay (AID 530; active = well fitted curve in either direction with a large enough effect, not every such curve was filed as active;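 note: kinase came from lysate of stimulated human HepG2 cells; signal reports phosphorylation of biotinylated GST-cJun 1-79 at Ser73 with 10 µM ATP; series mostly up to about 57 µM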). The essentials: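 Inhibitors reduce antibody binding to phosphorylated biotin-cJun, lowering AlphaScreen luminescence. Lysates from HepG2 cells pre-activated by IL-1beta plus TNF-alpha supplied JNK3; compounds were titrated.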
Background: Bead proximity is the source of the signal in Alpha formats.

Assay [4] has as its target 3',5'-cyclic-AMP phosphodiesterase 4B (Homo sapiens) (UniProt Q07343). The assay is described as follows: qHTS Assay for Inhibitors of PDE-IV (AID 607; active = well fitted activation curve with a large enough effect in the main read-out, with a control signal flat, not every such curve was filed as active). The essentials:
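HEK293 ACTOne cells with CNG channel (1000/well), endogenous PDE4; membrane potential dye, compounds up to 22.9 uM final. Fluorescence Ex 535/Em 590; RO 20-1724 (100 uM final) as reference.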
Background: qHTS replaces the single test concentration by a dilution series.

Assay [5] has as its target Cytochrome P450 2C9 (Homo sapiens) (UniProt P11712). Briefly: qHTS Assay for Inhibitors and Substrates of Cytochrome P450 2C9 (AID 883). Note: nearly all actives have a fitted effect of over 60% in size. In a few lines:
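Human CYP2C9 (10nM) hydroxylated Luciferin-H (100uM, at its KM) to luciferin in 25mM KPO4. Compound was preincubated 10 min at 37C, then NADPH regeneration started a 60 min reaction at 37C. Luminescence was read after detection reagent, normalized to 57uM sulphaphenazole.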

In assay [6] the target is Cytochrome P450 2D6 (Homo sapiens) (UniProt P10635). The assay is described as follows: qHTS Assay for Inhibitors and Substrates of Cytochrome P450 2D6 (AID 891).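 Note: luciferin methyl ether substrate demethylated by CYP2D6 with NADPH regeneration; nearly all actives have a fitted effect of over 60% in size.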 The essentials: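 Human CYP2D6 (5 nM) with 30 uM Luciferin-ME EGE (at Km) in 100 mM KPO4, compound preincubated 10 min, then NADPH regeneration system for 60 min at room temperature. Luciferin read by luminescence; normalized to 1.43 uM quinidine.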
Chain of Cytochrome P450 2D6 (Homo sapiens) (P10635 whole entry, looked up): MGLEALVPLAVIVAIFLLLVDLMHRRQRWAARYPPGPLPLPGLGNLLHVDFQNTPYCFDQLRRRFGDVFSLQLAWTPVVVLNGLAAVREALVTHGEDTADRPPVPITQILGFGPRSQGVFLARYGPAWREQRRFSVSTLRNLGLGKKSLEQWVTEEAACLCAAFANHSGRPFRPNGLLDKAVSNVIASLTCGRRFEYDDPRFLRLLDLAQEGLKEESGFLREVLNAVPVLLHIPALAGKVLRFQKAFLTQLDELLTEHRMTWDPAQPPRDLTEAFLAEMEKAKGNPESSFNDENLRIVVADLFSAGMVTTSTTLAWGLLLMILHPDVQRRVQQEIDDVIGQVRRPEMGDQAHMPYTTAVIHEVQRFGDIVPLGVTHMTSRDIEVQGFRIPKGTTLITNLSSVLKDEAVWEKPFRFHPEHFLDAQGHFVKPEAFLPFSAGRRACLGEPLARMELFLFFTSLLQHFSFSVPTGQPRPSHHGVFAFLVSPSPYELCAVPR

For assay [7], the target named is Cytochrome P450 2C19 (Homo sapiens) (UniProt P33261). The assay is described as follows: qHTS Assay for Inhibitors and Substrates of Cytochrome P450 2C19 (AID 899). Note: nearly all actives have a fitted effect of over 60% in size. In a few lines: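 Human CYP2C19 (5nM) with Luciferin-H EGE at 10uM (its KM) in 50mM KPO4 was preincubated with compound for 10 min at 37C. NADPH regeneration started a 60 min 37C reaction. Luciferin was read by luminescence, normalized to 57uM ketoconazole.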
Chain of Cytochrome P450 2C19 (Homo sapiens) (P33261 whole entry, looked up): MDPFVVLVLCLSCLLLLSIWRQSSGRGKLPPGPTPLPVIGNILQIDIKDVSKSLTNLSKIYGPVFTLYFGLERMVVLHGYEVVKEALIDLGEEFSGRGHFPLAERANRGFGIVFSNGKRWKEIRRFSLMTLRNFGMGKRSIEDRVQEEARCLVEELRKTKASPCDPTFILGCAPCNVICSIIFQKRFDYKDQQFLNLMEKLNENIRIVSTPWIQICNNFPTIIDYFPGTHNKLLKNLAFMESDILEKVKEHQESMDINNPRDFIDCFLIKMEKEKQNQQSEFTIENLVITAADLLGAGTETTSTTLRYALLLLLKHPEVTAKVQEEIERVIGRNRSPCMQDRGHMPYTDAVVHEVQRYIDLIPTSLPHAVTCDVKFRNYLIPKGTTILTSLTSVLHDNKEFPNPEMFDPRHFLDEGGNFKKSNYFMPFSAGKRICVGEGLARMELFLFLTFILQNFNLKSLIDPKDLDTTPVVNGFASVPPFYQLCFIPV

Assay [8] has as its target Glucocorticoid receptor (Homo sapiens) (UniProt P04150). Briefly: GR-GFP Redistribution (AID 450;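 active = compounds whose dose series gives a full or clear partial fitted curve of increased nuclear translocation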; note: potency is the fitted concentration of half-maximal effect).

Unmarked numbers belong to inactive results. Records with an inconclusive call do not appear. Active and inactive are the calls of the source. Unless noted, calls come from the whole dose curve; as a rule, active = well fitted inhibition curve with a large enough effect; inconclusive = small, poorly fitted or top-dose-only effect; inactive = no such curve, though single readings can be large or run the other way. Some results are limits rather than exact numbers.

Chain of Glucocorticoid receptor (Homo sapiens) (P04150 whole entry, looked up, the tested form may be a part): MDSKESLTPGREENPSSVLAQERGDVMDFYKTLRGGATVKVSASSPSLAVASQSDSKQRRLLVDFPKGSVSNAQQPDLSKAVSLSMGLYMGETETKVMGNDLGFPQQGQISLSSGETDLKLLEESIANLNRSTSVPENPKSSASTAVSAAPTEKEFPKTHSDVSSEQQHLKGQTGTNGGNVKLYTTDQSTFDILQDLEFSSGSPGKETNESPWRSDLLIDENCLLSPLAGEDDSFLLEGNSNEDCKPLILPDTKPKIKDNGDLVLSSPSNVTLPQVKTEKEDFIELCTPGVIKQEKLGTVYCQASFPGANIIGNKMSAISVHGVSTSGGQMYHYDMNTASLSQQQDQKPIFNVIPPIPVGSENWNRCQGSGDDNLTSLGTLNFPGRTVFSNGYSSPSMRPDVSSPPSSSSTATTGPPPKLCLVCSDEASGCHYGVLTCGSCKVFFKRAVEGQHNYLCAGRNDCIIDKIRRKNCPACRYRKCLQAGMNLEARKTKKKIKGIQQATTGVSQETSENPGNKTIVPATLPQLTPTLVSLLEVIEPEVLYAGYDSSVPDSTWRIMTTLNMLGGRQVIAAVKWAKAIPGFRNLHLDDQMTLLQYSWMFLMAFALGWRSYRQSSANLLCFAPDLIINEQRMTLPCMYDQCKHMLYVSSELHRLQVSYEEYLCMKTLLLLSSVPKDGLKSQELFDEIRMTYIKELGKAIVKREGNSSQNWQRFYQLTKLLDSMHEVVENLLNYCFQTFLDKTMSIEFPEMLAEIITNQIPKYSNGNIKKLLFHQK
Chain of Cytochrome P450 2C9 (Homo sapiens) (P11712 whole entry, looked up): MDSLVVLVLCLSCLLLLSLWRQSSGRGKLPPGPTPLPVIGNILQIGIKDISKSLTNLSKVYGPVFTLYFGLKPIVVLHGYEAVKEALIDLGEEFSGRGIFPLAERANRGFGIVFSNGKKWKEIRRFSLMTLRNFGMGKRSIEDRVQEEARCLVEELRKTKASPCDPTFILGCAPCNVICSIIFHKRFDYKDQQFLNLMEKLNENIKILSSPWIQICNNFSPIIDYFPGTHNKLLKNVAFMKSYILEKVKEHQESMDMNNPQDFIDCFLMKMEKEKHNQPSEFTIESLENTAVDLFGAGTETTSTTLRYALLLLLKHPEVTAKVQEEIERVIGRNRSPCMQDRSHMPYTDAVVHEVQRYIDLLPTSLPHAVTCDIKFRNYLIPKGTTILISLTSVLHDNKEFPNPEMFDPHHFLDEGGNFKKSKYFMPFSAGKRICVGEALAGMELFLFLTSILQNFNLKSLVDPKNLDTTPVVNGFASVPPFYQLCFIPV
Chain of 3',5'-cyclic-AMP phosphodiesterase 4B (Homo sapiens) (Q07343 whole entry, looked up): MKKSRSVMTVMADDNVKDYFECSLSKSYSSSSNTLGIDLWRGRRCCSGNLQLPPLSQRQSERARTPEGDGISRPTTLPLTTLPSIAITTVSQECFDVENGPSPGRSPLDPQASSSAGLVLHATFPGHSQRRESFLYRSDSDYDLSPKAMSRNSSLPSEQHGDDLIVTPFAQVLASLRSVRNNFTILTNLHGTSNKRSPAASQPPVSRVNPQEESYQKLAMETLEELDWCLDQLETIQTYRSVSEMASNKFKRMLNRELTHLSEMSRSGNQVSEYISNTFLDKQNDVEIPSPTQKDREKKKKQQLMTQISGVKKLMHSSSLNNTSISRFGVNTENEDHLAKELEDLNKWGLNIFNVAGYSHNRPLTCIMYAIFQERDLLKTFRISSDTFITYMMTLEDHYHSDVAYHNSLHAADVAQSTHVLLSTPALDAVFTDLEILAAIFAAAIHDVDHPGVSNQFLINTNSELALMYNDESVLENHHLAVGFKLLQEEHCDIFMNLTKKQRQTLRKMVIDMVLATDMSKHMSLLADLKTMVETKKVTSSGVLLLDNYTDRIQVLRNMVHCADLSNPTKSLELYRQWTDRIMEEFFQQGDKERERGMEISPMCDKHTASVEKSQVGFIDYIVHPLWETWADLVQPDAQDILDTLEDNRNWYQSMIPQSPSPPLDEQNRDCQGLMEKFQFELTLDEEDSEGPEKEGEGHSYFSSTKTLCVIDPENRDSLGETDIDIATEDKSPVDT

On to `CC(C)[C@@H](CC(=O)N[C@@H]1CCCC[C@H]1C(=O)N[C@H](CC(=O)N[C@@H](CCC(=O)O)CC(=O)O)Cc1c[nH]c2ccccc12)NC(=O)C[C@H](Cc1c[nH]c2ccccc12)NC(=O)[C@@H]1CCCC[C@H]1N`, for which the Potency entry in assay [1], in assay [3], in assay [4], in assay [5], in assay [6] and in assay [7] was “inactive” throughout. Also, the Potency in assay [2] was over 46 µM.

In the case of `CC(C)C[C@@H](CC(=O)N[C@H](CC(=O)N[C@@H]1CCNC[C@H]1C(=O)N[C@H](CC(=O)N[C@@H](CCC(=O)O)CC(=O)O)Cc1ccccc1)C(C)C)NC(=O)[C@@H]1CNCC[C@H]1N`, the Potency in assay [1] was 31.6 µM (active); in assay [2], over 46 µM. Besides, the Potency entry in assay [3], in assay [4], in assay [5], in assay [6] and in assay [7] was “inactive” throughout.

With `CC(C)[C@@H](CC(=O)N[C@@H]1CCCC[C@H]1C(=O)N[C@H](CC(=O)N[C@@H](CCC(=O)O)CC(=O)O)Cc1ccccc1)NC(=O)C[C@H](Cc1c[nH]c2ccccc12)NC(=O)[C@@H]1CCCC[C@H]1N`, the Potency result in assay [1], in assay [3], in assay [4], in assay [5], in assay [6] and in assay [7] was “inactive” throughout. For the same compound, the Potency in assay [2] is over 46 µM.

In the case of `O=c1ccn([C@H]2O[C@H](CO)[C@@H](O)[C@@H]2O)c(=O)[nH]1`, the Potency entry in assay [1], in assay [3], in assay [4], in assay [5], in assay [6] and in assay [7] was “inactive” in each case. Moreover, in assay [8], the Potency is over 46 µM.

Take `CC(C)C[C@@H](CC(=O)N[C@H](CC(=O)N[C@@H]1CCNC[C@H]1C(=O)N[C@H](CC(=O)N[C@@H](CCC(=O)O)CC(=O)O)CC(C)C)C(C)C)NC(=O)[C@@H]1CCCC[C@H]1N`: the Potency result in assay [1], in assay [3] and in assay [4] was “inactive” in each case. For the same compound, in assay [2], the Potency was over 46 µM.

Take `NCCC[C@@H](CC(=O)N[C@@H]1CCCC[C@H]1C(=O)N[C@H](CC(=O)N[C@@H](CCC(=O)O)CC(=O)O)Cc1c[nH]c2ccccc12)NC(=O)C[C@H](Cc1ccccc1)NC(=O)[C@@H]1CNCC[C@H]1N`: the Potency in assay [1] is 15.8 µM (active); in assay [2], over 46 µM. In addition, the Potency entry in assay [3], in assay [4], in assay [5], in assay [6] and in assay [7] was “inactive” each time.

As to `CC(C)C[C@@H](CC(=O)N[C@@H](CCC(=O)O)CC(=O)O)NC(=O)[C@@H]1CCCC[C@H]1NC(=O)C[C@@H](NC(=O)C[C@H](Cc1ccccc1)NC(=O)[C@@H]1CCCC[C@H]1N)C(C)C`, the Potency result in assay [1], in assay [3], in assay [4], in assay [5], in assay [6] and in assay [7] was “inactive” in each case. Besides, the Potency in assay [2] is over 46 µM.

In the case of `CC(C)C[C@@H](CC(=O)N[C@H](CC(=O)N[C@@H]1CCNC[C@H]1C(=O)N[C@H](CC(=O)N[C@@H](CCC(=O)O)CC(=O)O)Cc1ccccc1)C(C)C)NC(=O)[C@@H]1CCCC[C@H]1N`, the Potency result in assay [1], in assay [3], in assay [4] and in assay [6] was “inactive” each time. In assay [2], the Potency was over 46 µM.

For the compound `CC(C)[C@@H](CC(=O)N[C@@H]1CCNC[C@H]1C(=O)N[C@H](CC(=O)N[C@@H](CCC(=O)O)CC(=O)O)Cc1ccccc1)NC(=O)C[C@H](CO)NC(=O)[C@@H]1CNCC[C@H]1N`, the Potency result in assay [1], in assay [4] and in assay [6] was “inactive” each time. Further, the Potency in assay [2] is over 46 µM.

Take `CC(C)C[C@@H](CC(=O)N[C@H](CC(=O)N[C@@H]1CCCC[C@H]1C(=O)N[C@H](CC(=O)N[C@@H](CCC(=O)O)CC(=O)O)Cc1c[nH]c2ccccc12)C(C)C)NC(=O)[C@@H]1CNCC[C@H]1N`: the Potency entry in assay [1], in assay [4], in assay [5], in assay [6] and in assay [7] was “inactive” each time. The Potency in assay [2] is over 46 µM.

As for `NCCC[C@@H](CC(=O)N[C@@H]1CCCC[C@H]1C(=O)N[C@H](CC(=O)N[C@@H](CCC(=O)O)CC(=O)O)Cc1c[nH]c2ccccc12)NC(=O)C[C@H](CO)NC(=O)[C@@H]1CNCC[C@H]1N`, the Potency result in assay [1], in assay [4] and in assay [7] was “inactive” throughout. Moreover, the Potency in assay [2] is over 46 µM.

Regarding `CC(C)C[C@@H](CC(=O)N[C@@H](CCC(=O)O)CC(=O)O)NC(=O)[C@@H]1CCCC[C@H]1NC(=O)C[C@H](CCCN)NC(=O)C[C@H](CO)NC(=O)[C@@H]1CNCC[C@H]1N`, the Potency entry in assay [1], in assay [3], in assay [4], in assay [6] and in assay [7] was “inactive” throughout. Besides, the Potency in assay [2] is over 46 µM.

Consider `CC(C)C[C@@H](CC(=O)N[C@@H](CCC(=O)O)CC(=O)O)NC(=O)[C@@H]1CNCC[C@H]1NC(=O)C[C@@H](NC(=O)C[C@H](Cc1ccccc1)NC(=O)[C@@H]1CNCC[C@H]1N)C(C)C`, for which the figures for the Potency in assay [1] and in assay [2] were 31.6 µM (active) and over 46 µM, respectively. In addition, the Potency result in assay [3], in assay [5] and in assay [6] was “inactive” in each case.
